Data: the supplement of paper PMC13380429
A number with no mark means an inactive call.

System: Vero E6 infected with SARS-CoV-2
Assay: inhibition of SARS-CoV-2 cytopathic effect; higher = more antiviral protection, active = above 15
Details: 48 h

| SMILES | inhibition of SARS-CoV-2 cytopathic effect (1 nM) | inhibition of SARS-CoV-2 cytopathic effect (8.33 nM) | inhibition of SARS-CoV-2 cytopathic effect (100 nM) | inhibition of SARS-CoV-2 cytopathic effect (833.33 nM) | inhibition of SARS-CoV-2 cytopathic effect (10000 nM) |
| --- | --- | --- | --- | --- | --- |
| Clc1ccc(C(c2ccc(Cl)cc2)C(Cl)(Cl)Cl)cc1 | 1.71% | 4.86% | 0.57% | -1.73% | -1.33% |
| N[C@@H](Cc1ccc(O)cc1)C(=O)O [plovamer-acetate] | -8.12% | -7.1% | -9.88% | -9.04% | -5.19% |
| COc1cc2c(cc1-c1c(C)noc1C)ncc1[nH]c(=O)n([C@H](C)c3ccccn3)c12 | -7.87% | -7.32% | -3.13% | 1.38% | -8.07% |
| O=C(NCCN1CCOCC1)c1ccc(Cl)cc1 [moclobemide] | 1.23% | 2.39% | 0.11% | -2.19% | -0.2% |
| CCC(O)(CC(N)=O)c1ccccc1 (stereo not given) [3-hydroxy-3-phenylpentanamide] | 1.46% | 0.49% | -0.1% | -10.4% | 0.22% |
| O=C(Nc1cc(C(F)(F)F)cc(C(F)(F)F)c1)c1cnc(Cl)nc1C(F)(F)F | 0.53% | -0.29% | 0.4% | -4.18% | -13.9% |
| O=C(c1cn(Cc2cncn2Cc2ccc(Br)cc2)cc1-c1cccc2ccccc12)N1CCOCC1 | -2.2% | -3.17% | -1.58% | -0.44% | -3.78% |
| CC(C)[C@@H](C)/C=C/[C@@H](C)[C@H]1CC[C@H]2/C(=C/C=C3\C[C@@H](O)CC[C@@H]3C)CCC[C@]12C [dihydrotachysterol] | -0.76% | 0.52% | -1.39% | -0.26% | -0.14% |
| O.O=[Si]=O.O=[Si]=O.O=[Si]=O.O=[Si]=O.[O]=[Mg].[O]=[Mg].[O]=[Mg] | -4.07% | 0.07% | -1.66% | 5.91% | 8.79% |
| C=C1/C(=C\C=C2/CCC[C@]3(C)[C@@H]([C@H](C)/C=C/[C@@H](O)C4CC4)CC[C@@H]23)C[C@@H](O)C[C@@H]1O [calcipotriol] | -0.16% | 1.94% | -0.66% | 0.91% | 3.83% |
| COc1ccc(NS(=O)(=O)c2ccc(I)cc2)cc1N1CCN(C)CC1 | 0.59% | -5.4% | 0.99% | 0.95% | -1.3% |
| O=C(NCc1ccc2c(c1)OCO2)c1c(Cl)cccc1Cl [alda-1] | -2.37% | 0.82% | -2.66% | -5.92% | -3.23% |
| O=C(/C=C/c1ccc(O)c(O)c1)O[C@H](Cc1ccc(O)c(O)c1)C(=O)O [rosmarinic-acid] | 2.8% | 3.5% | 2.25% | 3.06% | 3.05% |
| CC[C@H](C)[C@@H]1NC(=O)[C@H](Cc2ccc(O)cc2)NC(=O)[C@@H](N)CSSC[C@@H](C(=O)N2CCC[C@H]2C(=O)N[C@@H](CC(C)C)C(=O)NCC(N)=O)NC(=O)[C@H](CC(N)=O)NC(=O)[C@H](CCC(N)=O)NC1=O [oxytocin] | 5.14% | 3.79% | 3.52% | 0.66% | -0.57% |
| CCN1C[C@]2(COC(=O)c3ccccc3N3C(=O)C[C@H](C)C3=O)CC[C@H](OC)[C@@]34[C@@H]5C[C@H]6[C@H](OC)[C@@H]5[C@](O)(C[C@@H]6OC)[C@](O)([C@@H](OC)[C@H]23)[C@@H]14 [methyllycaconitine] | -1.85% | -0.91% | 0.85% | 0.06% | -1.4% |
| N#Cc1nn(-c2c(Cl)cc(C(F)(F)F)cc2Cl)c(N)c1[S+]([O-])C(F)(F)F (stereo not given) [fipronil] | 0.34% | 3.14% | 1.21% | 3.8% | 3.66% |
| O=C(Nc1ccc(Oc2ccc(Cl)cn2)c(Cl)c1)c1ccccn1 | 0.81% | -0.54% | 1.75% | -3.64% | 0.26% |
| COC1=CC(=O)C[C@@H](C)[C@]12Oc1c(Cl)c(OC)cc(OC)c1C2=O [griseofulvin] | 1.17% | 0.82% | 0.95% | 2.52% | 1.84% |
| COc1cc(Oc2ccnc3cc(OC)c(OC)cc23)ccc1NC(=O)NC(C)c1nccs1 (stereo not given) | -1.6% | 0.95% | 1.7% | 0.48% | -1.8% |

| SMILES | inhibition of SARS-CoV-2 cytopathic effect (1 nM) | inhibition of SARS-CoV-2 cytopathic effect (8.33 nM) | inhibition of SARS-CoV-2 cytopathic effect (100 nM) | inhibition of SARS-CoV-2 cytopathic effect (833.33 nM) | inhibition of SARS-CoV-2 cytopathic effect (10000 nM) |
| --- | --- | --- | --- | --- | --- |
| CC[n+]1c(-c2ccccc2)c2cc(N)ccc2c2ccc(N)cc21 [homidium] | 4.78% | 6.71% | 5.98% | 0.35% | 6.13% |
| COc1cc2c(NC3CCN(CC4CCCCC4)CC3)nc(N3CCCN(C(C)C)CC3)nc2cc1OCCCN1CCCCC1 | 0.74% | -1.71% | -3.06% | 0.36% | -20.7% |
| CCN1C(=O)NC(c2ccccc2)C1=O (stereo not given) [ethotoin] | 0.06% | 4.06% | 2.41% | 2.46% | -0.15% |
| O=C(O)CCC/C=C\C[C@@H]1[C@@H](/C=C/[C@@H](O)COc2cccc(Cl)c2)[C@H](O)C[C@@H]1O (racemic) [cloprostenol-(+/-)] | -2.05% | 0.95% | 2.48% | 5.03% | 0.05% |
| O=C(N[C@H]1CN2CCC1CC2)c1cc2cccc(Cl)c2s1 | -0.49% | -1.25% | 2.35% | -1.74% | -7.63% |
| O=C(NCCS(=O)(=O)c1ccc(C(F)(F)F)cn1)c1ccc(Cl)cc1 | 4.56% | -1.99% | 5.99% | 1.04% | 1.56% |
| Cc1ccc(Nc2c(F)cccc2Cl)c(CC(=O)O)c1 [lumiracoxib] | -0.15% | -0.84% | -0.33% | 0.6% | -0.38% |
| CC(C[N+](C)(C)C)OC(N)=O (stereo not given) [bethanechol] | -5.4% | 2.96% | -4.87% | -5.89% | -6.25% |
| O=[N+]([O-])c1ccccc1S(=O)(=O)NCC1CCC(CNC[C@H]2CCc3ccccc3C2)CC1 (stereo not given in full) | 0.09% | 1.35% | -1.44% | -4.04% | 42.4% (active) |
| CC(=O)O[C@]1(C(C)=O)CC[C@H]2[C@@H]3C[C@H](C)C4=CC(=O)CC[C@]4(C)[C@H]3CC[C@@]21C [medroxyprogesterone-acetate] | 1.02% | 0.71% | -1.14% | 2.58% | 6.49% |
| CC(N)C12CC3CC(CC(C3)C1)C2 (stereo not given) [rimantadine] | -2.29% | -2.48% | -4.1% | -5.56% | -5.71% |
| CC(O)CN1CCN(CC(=O)[O-])CCN(CC(=O)[O-])CCN(CC(=O)[O-])CC1.[Gd+3] (stereo not given) [gadoteridol] | 0.66% | -0.76% | 0.17% | 0.32% | -3.99% |
| C[C@H]1C[C@H]2[C@@H]3CCC4=CC(=O)C=C[C@]4(C)[C@H]3C(=O)C[C@]2(C)[C@@]1(O)C(=O)CO [Betapar (Meprednisone)] | 0.88% | 0.92% | 2.1% | 0.12% | 4.2% |
| NS(=O)(=O)c1cc2c(cc1C(F)(F)F)NCNS2(=O)=O [hydroflumethiazide] | 0.67% | 2.12% | 1.79% | 0.37% | 0.46% |
| CCOC(=O)c1cncn1[C@H](C)c1ccccc1 [etomidate] | 0.18% | -0.71% | -2.47% | 1.97% | 0.06% |
| O=C(O)C(F)(F)C(F)(F)C(F)(F)C(F)(F)C(F)(F)C(F)(F)C(F)(F)F [ammonium-perfluorocaprylate] | 2.29% | -0.68% | 0.56% | -0.2% | -2.3% |
| Cc1ccccc1-n1c(Cn2ncc3c(N)ncnc32)nc2cccc(C)c2c1=O | -1.01% | 0.63% | 0.62% | -3.58% | 54.3% (active) |
| C[C@H]1C[C@H]2[C@@H]3CCC4=CC(=O)C=C[C@]4(C)[C@@]3(F)[C@@H](O)C[C@]2(C)[C@@]1(O)C(=O)CO [betamethasone] | 0.395% | -1.08% | 2.04% | 1.69% | -0.195% |
